“And” between values parts separate entries of the source, which are not always exact repeats. Identical values can stand only once.

Experimental findings from PubChem BioAssay are described below.

One experiment can be described thus: polyglutamine aggregate formation blockers (AID 1604). To be noted: polyglutamine-induced protein aggregation inhibition assay; stronger effect = higher value; tested at 2.5 µM.
`[N-]=[N+]=CC(=O)OCC(N)C(=O)O` (stereo unspecified): the inhibition of aggregation was -39.4%.
`C[C@H](N)[C@H](O)c1ccc(O)c(O)c1`: the inhibition of aggregation was 7.58%.
As to `CC[N+]1(C)CCCC(OC(=O)C(O)(c2ccccc2)c2ccccc2)C1` (stereo unspecified), the inhibition of aggregation worked out at 91.6%.
Consider `CC1=NCCc2c1[nH]c1cc(O)ccc21`, for which the inhibition of aggregation was 14.3%.
`ClC1C(Cl)C(Cl)C(Cl)C(Cl)C1Cl` (stereo unspecified): the inhibition of aggregation came to 69.4%.
The same measure, in the same setting: the figure for `C=CCC1(C(C)CCC)C(=O)N=C(S)NC1=O` (stereo unspecified) is 42.9%; for `CCCCCCCCCCCCCCCC[n+]1ccccc1` it is 52.2%.
The same measure, in the same setting: the figure for `OC1CCCCC1N1CCC(c2ccccc2)CC1` (stereo unspecified) is 57.4%; for `CC[C@@H]1C(=O)OC[C@@H]1Cc1cncn1C` it is 35.3%.
On to `O=[N+]([O-])c1cc([As](=O)(O)O)ccc1O`, for which the inhibition of aggregation stood at 3.7%.
As for `NC(N)=NOCC[C@H](N)C(=O)O`, the inhibition of aggregation turned out to be 85.9%.
For the compound `O=C1C=CC(=O)c2c(O)cccc21`, the inhibition of aggregation was determined as 100%.
Still for that read-out and setting: the figure for `NCCc1c[nH]c2ccccc12` is 21.6%.
The same measure, in the same setting: the figure for `CN[C@@H](C)[C@@H](O)c1ccccc1` is 80.3%; for `COc1ccc2c3c([nH]c2c1)C(C)=NCC3` it is 51%.
The same measure, in the same setting: the figure for `CN1CCc2cc3c(cc2C1O)OCO3` (stereo unspecified) is 65.5%; for `CNC(C)C(O)c1ccccc1` (stereo unspecified) it is 84.6% and 51.5%; for `CN(C)[C@@H]1C(=O)C(C(N)=O)=C(O)[C@@]2(O)C(=O)C3=C(O)c4c(O)ccc(Cl)c4[C@@](C)(O)[C@H]3C[C@@H]12` it is 9.52%.

The nature of another experiment: glutamate transport activators, MN-1 cells, MN-1 cell line (AID 1612).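 Further: tested at 1 µM final; 0% = mean of DMSO vehicle wells on each plate; positive means more glutamate uptake than control and negative means less.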 To be noted: MN-1 motor neuron cells, stronger effect = higher value.
Turning to `[N-]=[N+]=CC(=O)OCC(N)C(=O)O` (stereo unspecified), the glutamate uptake change was -10.2%.
Take `C[C@H](N)[C@H](O)c1ccc(O)c(O)c1`: the glutamate uptake change worked out at 12.7%.
Same read-out and setting: the figure for `CC[N+]1(C)CCCC(OC(=O)C(O)(c2ccccc2)c2ccccc2)C1` (stereo unspecified) is -17.4%; for `CC1=NCCc2c1[nH]c1cc(O)ccc21` it is 13.4%.
With `ClC1C(Cl)C(Cl)C(Cl)C(Cl)C1Cl` (stereo unspecified), the glutamate uptake change was 1.02%.
Still for that read-out and setting: the figure for `C=CCC1(C(C)CCC)C(=O)N=C(S)NC1=O` (stereo unspecified) is 8.72%.
Still for that read-out and setting: the figure for `CCCCCCCCCCCCCCCC[n+]1ccccc1` is -18.1%.
The same measure, in the same setting: the figure for `OC1CCCCC1N1CCC(c2ccccc2)CC1` (stereo unspecified) is -9.45%; for `CC[C@@H]1C(=O)OC[C@@H]1Cc1cncn1C` it is 4.33%; for `O=[N+]([O-])c1cc([As](=O)(O)O)ccc1O` it is -17%.
In the case of `NC(N)=NOCC[C@H](N)C(=O)O`, the glutamate uptake change came to 11.4%.
The same measure, in the same setting: the figure for `O=C1C=CC(=O)c2c(O)cccc21` is 42.9%; for `NCCc1c[nH]c2ccccc12` it is 6.97%; for `CN[C@@H](C)[C@@H](O)c1ccccc1` it is -5.15%.
Still for that read-out and setting: the figure for `COc1ccc2c3c([nH]c2c1)C(C)=NCC3` is 48%; for `CN1CCc2cc3c(cc2C1O)OCO3` (stereo unspecified) it is 6.97%; for `CNC(C)C(O)c1ccccc1` (stereo unspecified) it is -17.5% and 6.9%.
Same read-out and setting: the figure for `CN(C)[C@@H]1C(=O)C(C(N)=O)=C(O)[C@@]2(O)C(=O)C3=C(O)c4c(O)ccc(Cl)c4[C@@](C)(O)[C@H]3C[C@@H]12` is 10.1%.
